The values that follow come from PubChem BioAssay (NCATS).

Structures are written as SMILES. Results filed as inconclusive are left out. Unmarked numbers belong to inactive results. The source made the active and inactive calls. Calls follow the shape of the dose curve; as a rule, active = well fitted curve in the direction sought with a large enough effect; inconclusive = small, poorly fitted or top-dose-only effect, or another doubt; inactive = no such curve, though single readings can be large; an effect the other way counts as inactive or inconclusive.

Assay [1] in a line: qHTS of pediatric cancer cell lines to identify multiple opportunities for drug repurposing: Primary screen for NB1643 cells (AID 1347099).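 Also: plate controls were DMSO neutral control for no effect and bortezomib positive control for full effect; nearly all actives have a fitted effect of over 50% in size.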 The gist of the method: (§1)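 ATP-based luminescence (CellTiter-Glo) quantifies viability after a 48-hour exposure. Compounds are dosed across 8 or 11 final concentrations; DMSO and 2.3 µM bortezomib serve as controls.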
A short description of assay [2]: qHTS of pediatric cancer cell lines to identify multiple opportunities for drug repurposing: Primary screen for LAN-5 cells (AID 1347100). Also: potency is read from the fitted curve at half-maximal effect.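 As to activity change, negative = cytotoxic: plate controls were DMSO neutral control for no effect and bortezomib positive control for full effect.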 The gist of the method: (§2)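 Viability after 48 h compound treatment at 37C, 500-1,000 cells/well, read as ATP luminescence with CellTiter-Glo. Primary screens used 11-point (MIPE, 0.78 nM-46 µM) or 8-point (NPC, 0.59 nM-46 µM) final concentrations; follow-up screens used 11-point dilutions.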

Assay [3] can be described thus: qHTS of pediatric cancer cell lines to identify multiple opportunities for drug repurposing: Primary screen for BT-12 cells (AID 1347101). Also: nearly all actives have a fitted effect of over 25% in size. Also: potency is read from the fitted curve at half-maximal effect.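 As to activity change, negative = cytotoxic: plate controls were DMSO for no effect and bortezomib positive control for full effect.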 The gist of the method:
(§3)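 Cells (500-1,000/well) rested 5 h, then received compounds for 48 h; metabolically active cells were measured by CellTiter-Glo luminescence. Final concentrations spanned up to 46 µM (MIPE, 11-point) or 0.59 nM-46 µM (NPC, 8-point) in primary screens, 11-point in follow-ups.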

Assay [4] is described as follows: qHTS of pediatric cancer cell lines to identify multiple opportunities for drug repurposing: Primary screen for Rh18 cells (AID 1347102). Also: % is scaled to controls: 0 for no effect and ±100 for the full control effect; nearly all actives have a fitted effect of over 65% in size. The gist of the method:
as §2

A short description of assay [5]: qHTS of pediatric cancer cell lines to identify multiple opportunities for drug repurposing: Primary screen for OHS-50 cells (AID 1347103).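 Also: plate controls were DMSO neutral control for no effect and bortezomib positive control for full effect; nearly all actives have a fitted effect of over 40% in size.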 In outline:
as §3

Assay [6] in a line: qHTS of pediatric cancer cell lines to identify multiple opportunities for drug repurposing: Primary screen for RD cells (AID 1347104). Also: nearly all actives have a fitted effect of over 55% in size. Also: potency is read from the fitted curve at half-maximal effect.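 As to activity change, negative = cytotoxic: plate controls were DMSO for no effect and bortezomib for full effect.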 The gist of the method:
as §1

A short description of assay [7]: qHTS of pediatric cancer cell lines to identify multiple opportunities for drug repurposing: Primary screen for MG 63 (6-TG R) cells (AID 1347105). Also: % is scaled to controls: 0 for no effect and ±100 for the full control effect; nearly all actives have a fitted effect of over 50% in size. In outline:
as §1

A short description of assay [8]: qHTS of pediatric cancer cell lines to identify multiple opportunities for drug repurposing: Primary screen for Saos-2 cells (AID 1347097). Also: nearly all actives have a fitted effect of over 40% in size. Also: potency is read from the fitted curve at half-maximal effect. As to activity change, negative = cytotoxic: % is scaled to controls: 0 for no effect and ±100 for the full control effect. In outline: as §1
Assay [9] is described as follows: qHTS of pediatric cancer cell lines to identify multiple opportunities for drug repurposing: Primary screen for SK-N-SH cells (AID 1347098).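 Also: DMSO served as neutral control and bortezomib at 2.3 µM as positive control; % is scaled to controls: 0 for no effect and ±100 for the full control effect; nearly all actives have a fitted effect of over 65% in size.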 In outline: as §3

Regarding `O=C1OC2(c3ccccc31)c1cc(Br)c(O)c(Br)c1Oc1c2cc(Br)c(O)c1Br`, the Potency entry in assay [1], in assay [2], in assay [3], in assay [4], in assay [5] and in [6] was “inactive” throughout. For the same molecule, the Potency result in [7] was “inactive”.

For `CCN(CC)CCOc1ccccc1C(=O)CCc1ccccc1`, the Potency result in assay [8], in assay [1], in assay [3], in [6] and in [7] was “inactive” in each case.

On to `Cc1ccc(O)c([C@H](CCN(C(C)C)C(C)C)c2ccccc2)c1`, for which the Potency result in [8], in assay [1], in assay [2], in assay [3], in assay [4] and in assay [7] was “inactive” each time.

With `O=C(Oc1cccc2cccnc12)c1ccccc1`, the Potency in assay [8] was 15 µM (active); in assay [3], 6.17 µM (active).

`N=C(N)N1CCc2ccccc2C1`: the activity change, negative = cytotoxic in [9] is -21.9% [at 6 µM]; in assay [1], -5.24% [at 4.84 µM]; in assay [3], -5.09% [at 6.03 µM]; in [4], 1.68% [at 4.84 µM]; in [6], -9.62% [at 4.84 µM]; in assay [7], -18.3% [at 4.84 µM].

`Cc1cc(C)cc(OCC2CNC(=O)O2)c1` (configuration not stated): the Potency entry in [8], in assay [1], in assay [2], in [3], in assay [4] and in assay [5] was “inactive” throughout. Further, the Potency result in assay [6] and in assay [7] was “inactive” each time.

In the case of `CCCN(CCC)S(=O)(=O)c1ccc(C(=O)O)cc1`, the Potency entry in assay [1], in assay [3], in assay [4], in [5], in [6] and in assay [7] was “inactive” each time.

Turning to `CC(=O)OC[C@H]1O[C@@H](n2ncc(=O)[nH]c2=O)[C@H](OC(C)=O)[C@@H]1OC(C)=O`, the Potency in assay [8] was 4.22 µM (active). Moreover, the Potency entry in assay [9], in assay [4] and in assay [7] was “inactive” each time.

On to `CC1(C)OC[C@@H]2O[C@@]3(C(=O)O)OC(C)(C)O[C@H]3[C@@H]2O1`, for which the Potency result in assay [9], in assay [1], in assay [2], in assay [3], in [4] and in [5] was “inactive” throughout. The Potency entry in [6] and in [7] was “inactive” in each case.

Take `C#C[C@]1(OC(C)=O)CC[C@H]2[C@@H]3CCC4=C/C(=N/O)CC[C@@H]4[C@H]3CC[C@@]21CC`: the Potency in assay [2] was 23.7 µM (active); in assay [6] it was 29.9 µM (active). The Potency entry in assay [3] and in assay [7] was “inactive” each time.

With `CCN(CC)CCOC(=O)C1(c2ccccc2)CCCC1`, the Potency entry in assay [9], in [1], in assay [3], in assay [5], in [6] and in assay [7] was “inactive” each time.
